This passage reports survival results from PubChem BioAssay.

A number with no mark means an inactive call. The rule behind the calls is not given here.

The nature of this experiment: hESC survival regulators, cell-based (AID 493140).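 Note: cells exposed to compounds for four days before counting.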 The note with it: human embryonic stem cell survival screen; hits give high values.
For the compound `CCCCC/C=C\C\C=C/C=C/C=C/[C@@H](SCC(NC(=O)CCC(N)C(=O)O)C(=O)NCC(=O)O)[C@@H](O)CCCC(=O)O` (stereo partly specified), the survival was 90.2.

In the case of `CC(=O)CC(=O)[C@@]1(O)CC[C@H]2[C@@H]3C=C(C)C4=CC(=O)CC[C@@H]4[C@H]3CC[C@@]21C`, the survival is 10.6. Regarding `CO/N=C(/C(=O)N[C@@H]1C(=O)N2C(C(=O)[O-])=C(C[N+]3(C)CCCC3)CS[C@H]12)c1csc(N)n1`, the survival was 5.92. Then `C=CCN1/C(=C\CO)[C@@H]2C[C@@H]3[C@H]1CC[C@@]31c3ccccc3N3/C=C4\C5N(/C=C/2C31)c1ccccc1[C@@]51CC[C@@H]2[C@H]1C[C@H]4/C(=C/CO)N2CC=C` (stereo partly specified), with 26.5; and `CCCCC[C@H](O)/C=C/C=C\C/C=C\CCCCC(=O)O`, with 67.2.

Turning to `CCCCC/C=C\C=C\C(O)CCCCCCCC(=O)O` (stereo unspecified), the survival is 83.9. As to `C[C@@]1(O)CCOC(=O)C1`, the survival is 4.42. As for `CC/C=C\C/C=C\C/C=C\C/C=C\C/C=C\CCC(=O)O[C@H](COCCCCCCCCCCCCCCCC)COP(=O)([O-])OCC[N+](C)(C)C`, the survival was 83.1.

In the case of `O=C(O)CCC/C=C\C/C=C\C=C\[C@@H](O)C/C=C\CCCCCO`, the survival was 89.3. `CC/C=C\C[C@H](O)/C=C/C=C\C/C=C\C/C=C\CCCC(=O)O`: the survival was 122. With `CCCCC[C@H](O)/C=C/C=C\C/C=C\CCCCCCC(=O)O`, the survival was 102. Consider `CCCCC[C@H](O)/C=C/[C@H]1OC(=O)C[C@H](O)[C@@H]1C/C=C\CCCC(=O)O`, for which the survival was 110. To `C=Cc1c(C)c2cc3nc(cc4[nH]c(cc5nc(cc1[nH]2)C(C)=C5CCC(=O)O)c(CCC(=O)OC)c4C)[C@@]1(C)C3=CC=C(C(=O)OC)C1C(=O)OC` (stereo partly specified) (tested in a mixture with another compound) belongs 12.9; to `O=c1[nH]c(=O)n([C@H]2C[C@@H](O)[C@@H](CO)O2)cc1C(F)(F)F`, 0.583.

As for `CCC(C(=O)C(C)C(O)C(C)CCc1ccc(C)c(O)c1C(=O)O)[C@H]1O[C@](CC)([C@H]2CC[C@](O)(CC)[C@H](C)O2)C[C@@H]1C` (stereo partly specified), the survival is 24.1. As to `CCCCCCCCC1OC1CCCCCCCC(=O)O` (stereo unspecified), the survival was 92.8.

For the compound `CCCCC[C@H](O)/C=C/C=C/C=C/[C@H](O)C/C=C\CCCC(=O)O`, the survival was 107. In the case of `CC1(C)S[C@@H]2[C@H](NC(=O)C3(N)CCCCC3)C(=O)N2[C@H]1C(=O)O`, the survival was 3.83.

For `CCCCC/C=C\C\C=C/C=C/C=C/[C@@H](SCC(N)C(=O)NCC(=O)O)[C@@H](O)CCCC(=O)O` (stereo partly specified), the survival was 109.

`CCCCC/C=C\C=C\[C@@H](O)C/C=C\C/C=C\CCCC(=O)O`: the survival was 81.2. Consider `CNC1C(O)C2O[C@H](OC3C(N)C[C@@H](N)C(O)[C@H]3O)C(N)C[C@H]2O[C@@H]1O[C@H]1OC(CO)[C@@H](N)[C@H](O)C1O` (stereo partly specified), for which the survival is 10.6.

Regarding `CC/C=C\C/C=C\C/C=C\C/C=C\C=C\C(O)CCCC(=O)O` (stereo unspecified), the survival was 128. Take `CCCCC[C@H](O)/C=C/C=C\C=C\[C@@H](O)C/C=C\CCCC(=O)O`: the survival was 135. For the compound `CCCCC/C=C\C/C=C\C[C@H](O)/C=C/C=C\CCCC(=O)O`, the survival is 91.5. To `COc1ccc2nccc(C(=O)O)c2c1` belongs 19.9; to `CCCCC/C=C\C/C=C\C=C\[C@@H](O)C/C=C\CCCC(=O)O`, 129.
